{
  "source": "PubChem BioAssay AID485346",
  "about": "(Sanford-Burnham Center for Chemical Genomics, 2010)",
  "note": "In all, about 330,000 compounds went through this assay and about 10,000 (3%) were called active.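 The calls were made as follows: active = inhibition of at least 50% at 8 µM in the primary screen; inactive = the rest.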 What follows is part of a selection rich in actives, with near analogues and random picks from the rest.",
  "data": [
    {"target": "Protein Mdm4 (Homo sapiens) + E3 ubiquitin-protein ligase Mdm2 (Homo sapiens) (UniProt O15151+Q00987)", "sequence (O15151 whole entry, looked up)": "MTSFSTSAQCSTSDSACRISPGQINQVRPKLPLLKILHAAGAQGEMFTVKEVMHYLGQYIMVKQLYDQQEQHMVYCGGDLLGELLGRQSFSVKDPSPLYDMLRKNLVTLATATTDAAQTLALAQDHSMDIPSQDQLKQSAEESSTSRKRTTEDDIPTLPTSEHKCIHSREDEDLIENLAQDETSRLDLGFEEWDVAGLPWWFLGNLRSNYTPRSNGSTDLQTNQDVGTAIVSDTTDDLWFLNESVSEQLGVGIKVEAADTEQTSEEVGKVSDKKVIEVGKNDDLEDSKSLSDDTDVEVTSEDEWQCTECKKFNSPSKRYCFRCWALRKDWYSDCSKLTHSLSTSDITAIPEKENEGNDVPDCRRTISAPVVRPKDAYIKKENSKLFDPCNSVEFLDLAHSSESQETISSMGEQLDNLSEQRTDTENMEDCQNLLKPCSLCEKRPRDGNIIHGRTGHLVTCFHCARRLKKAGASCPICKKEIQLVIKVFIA", "sequence (Q00987 whole entry, looked up)": "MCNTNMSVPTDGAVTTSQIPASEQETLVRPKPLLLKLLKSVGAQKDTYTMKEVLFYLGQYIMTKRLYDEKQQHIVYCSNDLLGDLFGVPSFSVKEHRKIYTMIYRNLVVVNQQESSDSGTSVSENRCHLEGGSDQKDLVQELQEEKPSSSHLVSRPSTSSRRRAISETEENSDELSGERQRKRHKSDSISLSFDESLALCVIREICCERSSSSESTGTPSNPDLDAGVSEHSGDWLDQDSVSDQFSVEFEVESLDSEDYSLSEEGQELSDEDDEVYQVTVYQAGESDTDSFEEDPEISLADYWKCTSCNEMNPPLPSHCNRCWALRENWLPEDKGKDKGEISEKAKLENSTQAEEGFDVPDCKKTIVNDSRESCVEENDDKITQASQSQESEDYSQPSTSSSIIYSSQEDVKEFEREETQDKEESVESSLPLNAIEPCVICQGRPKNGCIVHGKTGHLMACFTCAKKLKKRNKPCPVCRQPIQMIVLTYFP", "test": "disruptors of Mdm2/MdmX RING complex – cell-based, luminescence, split luciferase, SaOS-2, uHTS, primary screen (AID 485346)", "conditions": "SaOS-2 split-luciferase Mdm2/MdmX complementation, at 8 µM, hits give high values", "values": [
      {"smiles": "CC1(C)CC(=O)C=C(c2cccc3c2Oc2ccccc2S3)C1", "inhibition": "2.33% (inactive)"},
      {"smiles": "COc1ccc2[nH]c3c(c2c1)CCN1C(=O)C(CC(=O)NCCc2ccccn2)C[C@H](C(=O)N2CCOCC2)[C@@]31C", "note": "(some centres not stated)", "inhibition": "1.71% (inactive)"},
      {"smiles": "COc1ccc(CN(C)C(=O)c2cc(-c3ccc(C)cc3C)nc3ccccc23)c(OC)c1OC", "inhibition": "68.6% (active)"},
      {"smiles": "CC(=O)N(CCCN(C)C)c1nc2ccc(C)cc2s1", "inhibition": "-16.8% (inactive)"},
      {"smiles": "CCOC(=O)NC(=O)C(=CNc1cccc(OC)c1)C(=O)NC(=O)OCC", "inhibition": "9.28% (inactive)"},
      {"smiles": "CCOn1c(=O)c(=O)n(O)c2ccccc21", "inhibition": "3.67% (inactive)"},
      {"smiles": "Cc1ccc(C(=O)NNC(=O)c2cccs2)cc1", "inhibition": "-2.54% (inactive)"},
      {"smiles": "CCOc1ccccc1C1C(C(=O)OC)=CN(C)C=C1C(=O)OC", "inhibition": "8.07% (inactive)"},
      {"smiles": "COc1ccc(/C=C/C(=O)c2ccc(NS(=O)(=O)c3ccc(C)cc3)cc2)cc1O", "inhibition": "65.1% (active)"},
      {"smiles": "O=C(CN1CCCCCC1)NCCN1C(=O)S/C(=C\\c2ccccc2Cl)C1=O", "inhibition": "3.22% (inactive)"},
      {"smiles": "O=c1oc2ccccc2c(NC2CCCCC2)c1NS(=O)(=O)c1ccc(Cl)cc1", "inhibition": "14.1% (inactive)"},
      {"smiles": "CCOc1ccc(-c2cc(C(=O)N/N=C/c3ccc(O)cc3)c3ccccc3n2)cc1", "inhibition": "76.9% (active)"},
      {"smiles": "Cc1ccc2nc(-c3ccc(Br)cc3)cn2c1", "inhibition": "61.7% (active)"},
      {"smiles": "COCCn1cnc2c1c(=O)n(Cc1ccc(Br)cc1)c(=O)n2Cc1ccccc1", "inhibition": "31.5% (inactive)"},
      {"smiles": "C=C(C)c1cccc(C(C)(C)NC(=O)NCCN(CC)CC)c1", "inhibition": "14.6% (inactive)"},
      {"smiles": "COc1ccc(CCNC(=O)c2cnc(Cl)c(Cl)c2)cc1", "inhibition": "-0.067% (inactive)"},
      {"smiles": "O=C(Nc1ccc(N2C(=O)c3cccc4cccc(c34)C2=O)cc1)c1ccc(N2CCCCC2)c([N+](=O)[O-])c1", "inhibition": "-6.66% (inactive)"},
      {"smiles": "CCOC(=O)[C@H]1[C@H]2COc3cc(OC)ccc3[C@@H]2N2C(=O)CN(Cc3ccc(Cl)cc3)C(=O)[C@@]12C", "inhibition": "-12% (inactive)"},
      {"smiles": "COc1ccccc1N1CCN(S(=O)(=O)c2ccc(Cl)cc2)CC1", "inhibition": "0.916% (inactive)"},
      {"smiles": "O=C(CCn1c(=S)[nH]c2cc3c(cc2c1=O)OCO3)NCc1ccc(Cl)cc1", "inhibition": "56.3% (active)"},
      {"smiles": "CCOCCn1c(-c2ccccc2)nc2ccccc21", "inhibition": "21.2% (inactive)"},
      {"smiles": "Cn1c(=O)n(C)c2cc(/C=N/NC(=O)c3cccc(Br)c3)ccc21", "inhibition": "19.4% (inactive)"},
      {"smiles": "COc1cnc(-c2ccccn2)nc1Oc1ccc(C(C)(C)C)cc1", "inhibition": "37.6% (inactive)"},
      {"smiles": "CC(Oc1ccc(Br)cc1)C(=O)NC1CCCCCC1", "note": "(configuration not stated)", "inhibition": "0.219% (inactive)"},
      {"smiles": "CC(=O)N/C(=C\\c1ccccc1)C(=O)OC(C)C(=O)N(C)c1ccccc1", "note": "(configuration not stated)", "inhibition": "19.3% (inactive)"},
      {"smiles": "CCc1ccc(CN(C)C(C)C(=O)Nc2ccc(S(=O)(=O)N3CCCC3)cc2)cc1", "note": "(configuration not stated)", "inhibition": "20.1% (inactive)"},
      {"smiles": "O=[N+]([O-])c1ccc(F)cc1Oc1nc(-c2cccnc2)nc2ccccc12", "inhibition": "27.2% (inactive)"},
      {"smiles": "O=C(CN1CCOc2ccccc21)N1CCC(Cc2ccccc2)CC1", "inhibition": "25.3% (inactive)"},
      {"smiles": "O=C(Nc1cccnc1)c1noc2c1CCCCC2", "inhibition": "3.42% (inactive)"},
      {"smiles": "COC(=O)CCCCCN1C(=O)NC(c2ccc(-c3ccccc3)cc2)C(C(=O)OCc2ccccc2)=C1C", "note": "(configuration not stated)", "inhibition": "22.2% (inactive)"},
      {"smiles": "COc1ccc(C(=O)OCC(=O)N2CC(=O)Nc3ccccc32)cc1Br", "inhibition": "-3.51% (inactive)"},
      {"smiles": "COc1cccc2sc3cc(NCC[C@@H]4CCCN4C)ccc3c(=O)c12", "inhibition": "-8.67% (inactive)"},
      {"smiles": "COc1ccc(C2=NN(C(=O)c3cccnc3)C(c3ccccc3)C2)cc1", "note": "(configuration not stated)", "inhibition": "19.9% (inactive)"},
      {"smiles": "Cc1ccccc1NC(=O)Nc1ccccc1N1CCCCC1", "inhibition": "2.88% (inactive)"},
      {"smiles": "COc1ccc(C(C[N+](=O)[O-])n2nc(C)cc2C)cc1", "note": "(configuration not stated)", "inhibition": "69.3% (active)"},
      {"smiles": "CCOc1cc(C(=O)N2CCc3cc(OC)c(OC)cc3C2)ccc1OC(F)F", "inhibition": "51% (active)"},
      {"smiles": "Cc1nonc1C1CCCN1Cc1nc(-c2ccc(F)cc2F)oc1C", "note": "(configuration not stated)", "inhibition": "29.7% (inactive)"},
      {"smiles": "Cc1cc(-c2csc(N)n2)c(C)n1-c1ccccc1", "inhibition": "9.07% (inactive)"},
      {"smiles": "Cc1nn(-c2ccccc2)c2sc(C(=O)N(Cc3ccco3)C(C)C(=O)NC(C)(C)C)cc12", "note": "(configuration not stated)", "inhibition": "50.9% (active)"},
      {"smiles": "O=C(Cc1nc2ccccc2[nH]c1=O)c1ccc(Cl)cc1", "inhibition": "-186% (inactive)"},
      {"smiles": "O=C(NCc1ccccc1Cl)C(=O)NCC1CCCN1S(=O)(=O)c1cccs1", "note": "(configuration not stated)", "inhibition": "2.29% (inactive)"},
      {"smiles": "COc1ccc(NC(=O)NC2CC3CCCC(C2)N3Cc2ccccc2)cc1", "note": "(configuration not stated)", "inhibition": "5.4% (inactive)"},
      {"smiles": "CCSc1nc(O)c(C(c2cccc(OC)c2)c2c(O)nc(SCC)[nH]c2=O)c(=O)[nH]1", "inhibition": "-27.3% (inactive)"},
      {"smiles": "COc1ccccc1CNS(=O)(=O)c1cc(C(=O)NCc2ccccn2)c(Cl)cc1Cl", "inhibition": "-21.7% (inactive)"},
      {"smiles": "C/C(=N\\NC(=O)c1ccoc1C)c1ccccc1O", "inhibition": "49.2% (inactive)"},
      {"smiles": "S=c1[nH]nc2c3c4c(sc3ncn12)CCCC4", "inhibition": "14% (inactive)"},
      {"smiles": "Cn1cc(/C=C/c2nc3ccccc3c(=O)n2-c2cccc([N+](=O)[O-])c2)c2ccccc21", "inhibition": "72.2% (active)"},
      {"smiles": "CN[C@H](C(=O)NC[C@H]1O[C@@H](n2cnc3c(N)ncnc32)[C@H](O)[C@@H]1O)[C@@H](C)OCc1ccccc1", "inhibition": "16.8% (inactive)"},
      {"smiles": "O=C(O)CN1C(=O)CC(Cc2ccccc2)C1=O", "note": "(configuration not stated)", "inhibition": "3.44% (inactive)"},
      {"smiles": "Cc1ccc(N(CC(=O)NCC2CCCO2)C(=O)CNS(=O)(=O)c2ccc(Cl)cc2)cc1", "note": "(configuration not stated)", "inhibition": "-1.2% (inactive)"},
      {"smiles": "CC(C)CCSc1ncnc2c1oc1nc3c(cc12)COC(C)(C)C3", "inhibition": "-3.42% (inactive)"},
      {"smiles": "COc1ccccc1CCNC(=O)C1CCN(C(=O)/C=C/c2ccccc2)CC1", "inhibition": "-2.9% (inactive)"},
      {"smiles": "CC1CCCN(c2ccc(C(=O)NCCc3ccccc3)cn2)C1", "note": "(configuration not stated)", "inhibition": "-61.6% (inactive)"},
      {"smiles": "CN(Cc1ccccc1)CC(O)COc1ccc(CNCc2cc3ccccc3s2)cc1", "note": "(configuration not stated)", "inhibition": "51.9% (active)"},
      {"smiles": "Cc1ccc2c(c1)N(CC(=O)N(Cc1ccccn1)Cc1ccco1)C(=O)C(C(C)C)O2", "note": "(configuration not stated)", "inhibition": "2.25% (inactive)"},
      {"smiles": "Cc1ccc(Cc2cnc(NC(=O)/C(C#N)=C/c3ccc(-c4cccc([N+](=O)[O-])c4)o3)s2)cc1", "inhibition": "97.9% (active)"},
      {"smiles": "CCCCCCSc1ccc(-c2nc3ccc(Cl)cn3c2NCc2ccccc2)cc1", "inhibition": "-24.5% (inactive)"}
    ]}
  ]
}
